# Source: the antibiotic and cytotoxicity screens of Wong et al. (2023)
# Hit rate of the full screen: of about 39,000 compounds, about 3,300 (8.5%) were called active. This is one part of a sample in which actives are shown more often than they occur.
# Tested on: HepG2
# Test: cytotoxicity call (relative viability < 0.9)
# Settings: 10 µM
row,Structure (SMILES),cytotoxicity call
1,COC[C@H](NC(=O)c1cnc(C)s1)C(=O)N[C@@H](COC)C(=O)N[C@@H](Cc1ccccc1)C(=O)[C@@]1(C)CO1,active
2,C[C@@H]1CN([C@H](C)CO)C(=O)c2cc(NS(=O)(=O)c3ccc(Cl)cc3)ccc2O[C@@H](C)CCCCO[C@@H]1CN(C)C(=O)CCC(F)(F)F,inactive
3,O=C(O)CCN1CCCC1=O,inactive
4,CO[C@@H]1CN(C)C(=O)c2ccc(NS(C)(=O)=O)cc2OC[C@@H](C)N(C(=O)C2CCCCC2)C[C@H]1C,inactive
5,C[C@H](CO)N1C[C@H](C)[C@H](CN(C)C(=O)Nc2ccc(C(F)(F)F)cc2)OCCCC[C@H](C)Oc2ccc(NC(=O)Nc3ccccc3)cc2C1=O,inactive
6,O[C@@H]1[C@@H](O)[C@H](Nc2ccccc2)OC[C@H]1O,inactive
7,COc1ccc(S(=O)(=O)Nc2ccc3c(c2)[C@H]2C[C@H](CC(=O)NCC4CC4)O[C@@H](CO)[C@H]2O3)cc1,inactive
8,C[C@H](CO)N1C[C@H](C)[C@@H](CN(C)C(=O)NC2CCCCC2)OCCCC[C@H](C)Oc2ccc(NC(=O)Cc3ccccc3)cc2C1=O,inactive
9,COc1ccc(NC(=O)Nc2ccc3c(c2)C(=O)N([C@@H](C)CO)C[C@@H](C)[C@H](CN(C)Cc2ccc(C(F)(F)F)cc2)OCCCC[C@H](C)O3)cc1,inactive
10,C[C@H]1CN([C@@H](C)CO)C(=O)c2cccc(NC(=O)Nc3cccc4ccccc34)c2O[C@H]1CN(C)C(=O)Nc1ccc(C(F)(F)F)cc1,active
11,C[C@H](CO)N1C[C@H](C)[C@H](CN(C)Cc2ccccn2)Oc2ncc(C#Cc3ccc(F)cc3)cc2C1=O,inactive
12,Cc1ccc(S(=O)(=O)N(C)C[C@@H]2Oc3ccc(NC(=O)CCCN(C)C)cc3C(=O)N([C@@H](C)CO)C[C@H]2C)cc1,inactive
13,C[C@@H]1CCCCO[C@@H](CN(C)Cc2ccc(Cl)c(Cl)c2)[C@@H](C)CN([C@@H](C)CO)C(=O)c2cc(NC(=O)C3CCCCC3)ccc2O1,inactive
14,Cc1noc(C)c1NC(=O)Nc1ccc2c(c1)C(=O)N([C@H](C)CO)C[C@@H](C)[C@H](CN(C)Cc1ccc(C(F)(F)F)cc1)O2,inactive
15,O=C(C[C@@H]1CC[C@@H]2[C@H](COC[C@@H](O)CN2S(=O)(=O)c2ccccc2)O1)NCCN1CCCC1,inactive
16,C[C@H](CO)N1C[C@H](C)[C@H](CN(C)C(=O)Nc2ccc(F)cc2)Oc2c(NS(=O)(=O)c3cn(C)cn3)cccc2C1=O,inactive
17,CC1=C(C)C(=O)C(CCCCCCCCCC[P+](c2ccccc2)(c2ccccc2)c2ccccc2)=CC1=O,active
18,C[C@H](CO)N1C[C@H](C)[C@H](CN(C)S(=O)(=O)c2cn(C)cn2)OCCCC[C@H](C)Oc2ccc(NS(=O)(=O)c3ccccc3)cc2C1=O,inactive
19,C=CCOC(=O)[C@@H]1[C@H]2C(=O)O[C@H](c3ccccc3)[C@H](c3ccccc3)N2[C@H](c2ccc(OCCOC(=O)[C@H]3C[C@H]4C(=O)N[C@@H](CC(C)C)C(=O)N4[C@H]3c3ccc(O)cc3)cc2)[C@@]12C(=O)Nc1ccc(I)cc12,inactive
20,CN(C)CCNC(=O)[C@H]1CN(Cc2cnn(C)c2)Cc2ccnn2C1,inactive
21,C[C@@H]1CN([C@H](C)CO)C(=O)c2cc(NS(C)(=O)=O)ccc2O[C@@H](C)CCCCO[C@H]1CN(C)CC1CC1,inactive
22,C[C@H](CO)N1C[C@H](C)[C@@H](CN(C)S(=O)(=O)c2ccccc2)Oc2ncc(Br)cc2C1=O,inactive
23,COc1ccc([Si](C)(C)[C@H]2[C@H](CCO)O[C@@]3(C(=O)N(Cc4ccccc4)c4ccc(N5C(=O)COc6ccccc65)cc43)[C@@H]2C)cc1,active

row,Structure (SMILES),cytotoxicity call
1,C[C@H]1CN([C@@H](C)CO)C(=O)c2cccc(NC(=O)c3nc4ccccc4s3)c2O[C@@H]1CN(C)S(C)(=O)=O,inactive
2,O=C/C=C/c1ccccc1Cl,inactive
3,C[C@H]1CCCCO[C@@H](CN(C)Cc2ccc(C(F)(F)F)cc2)[C@@H](C)CN([C@@H](C)CO)C(=O)c2cc(NC(=O)Nc3ccc4c(c3)OCO4)ccc2O1,inactive
4,Nc1nc(F)nc2c1ncn2[C@@H]1O[C@H](CO)[C@@H](O)[C@H]1O,active
5,C[C@@H]1CCCCO[C@@H](CN(C)CC2CCCCC2)[C@@H](C)CN([C@H](C)CO)C(=O)c2cc(NC(=O)Nc3ccc(F)cc3)ccc2O1,inactive
6,Cc1noc(C)c1NC(=O)Nc1ccc2c(c1)C(=O)N([C@H](C)CO)C[C@H](C)[C@H](CN(C)S(=O)(=O)c1ccccc1)O2,inactive
7,O=C(Nc1ccccc1)Nc1ccccc1,inactive
8,C[C@H](CO)N1C[C@H](C)[C@@H](CN(C)Cc2ccc(-c3ccccc3)cc2)Oc2ccc(NC(=O)NC3CCCCC3)cc2C1=O,inactive
9,C[C@@H]1CCCCO[C@@H](CN(C)S(=O)(=O)c2ccc(Cl)cc2)[C@@H](C)CN([C@@H](C)CO)C(=O)c2cc(NC(=O)Nc3ccc4c(c3)OCO4)ccc2O1,inactive
10,O=C1CCC(c2ccc(O)cc2)CC1,inactive
11,COc1ccc(S(=O)(=O)Nc2ccc3c(c2)C(=O)N([C@@H](C)CO)C[C@@H](C)[C@@H](CN(C)S(=O)(=O)c2ccc(Cl)cc2)OCCCC[C@@H](C)O3)cc1,inactive
12,CO[C@@H]1CN(C)C(=O)c2ccc(NS(C)(=O)=O)cc2OC[C@H](C)N(C(=O)C2CCCCC2)C[C@H]1C,inactive
13,C[C@H](CO)N1C[C@H](C)[C@@H](CN(C)C(=O)Nc2ccc(C(F)(F)F)cc2)Oc2ccc(NC(=O)Cc3cn(C)c4ccccc34)cc2C1=O,inactive
14,C[C@H]1CN([C@@H](C)CO)C(=O)c2cccc(NS(=O)(=O)c3ccc(Cl)cc3)c2O[C@@H]1CN(C)C(=O)Nc1ccc(C(F)(F)F)cc1,inactive
15,C[C@H](CO)N1C[C@H](C)[C@H](CN(C)S(=O)(=O)c2ccc(Cl)cc2)Oc2ccc(NC(=O)Nc3ccc(C(F)(F)F)cc3)cc2CC1=O,active
16,C[C@H](CO)N1C[C@H](C)[C@@H](CN(C)S(=O)(=O)c2cccs2)Oc2ccc(NC(=O)Cn3cnnn3)cc2CC1=O,inactive
17,C[C@@H]1CCCCO[C@@H](CN(C)C(=O)C2CCCCC2)[C@H](C)CN([C@H](C)CO)C(=O)c2cc(NC(=O)Cc3ccccc3)ccc2O1,inactive
18,C#CC1(OC(C)=O)CCC2C3CCC4=CC(=O)CCC4C3CCC21C (centres undefined),inactive
19,O=C(C[C@@H]1CC[C@H]2[C@@H](COC[C@H](O)CN2Cc2ccccc2F)O1)N[C@@H]1CCN(Cc2ccccc2)C1,inactive
20,C[C@@H]1CN([C@H](C)CO)C(=O)c2cc(NC(=O)c3ccccc3)ccc2O[C@@H](C)CCCCO[C@H]1CN(C)C(=O)Nc1cccc2ccccc12,active
21,COc1ccc(C(=O)Nc2ccc3c(c2)C(=O)N(C)[C@H]2CC[C@@H](CC(=O)NCC4CC4)O[C@H]2CO3)cc1,inactive
22,C[C@@H]1CN([C@@H](C)CO)C(=O)Cc2cc(NC(=O)Nc3ccc(C(F)(F)F)cc3)ccc2O[C@@H]1CN(C)C(=O)Nc1cccc2ccccc12,inactive
23,Cn1cnc(S(=O)(=O)N2C[C@H](O)COC[C@H]3O[C@H](CC(=O)NC4Cc5ccccc5C4)CC[C@@H]32)c1,inactive

row,Structure (SMILES),cytotoxicity call
1,C[C@H]1CCCCO[C@@H](CN(C)CC2CCCCC2)[C@@H](C)CN([C@@H](C)CO)C(=O)c2cc(NC(=O)c3ccccc3)ccc2O1,inactive
2,N#CCSc1n[nH]c(=O)[nH]c1=O,inactive
3,CN1CCC[C@H](C(=O)O)C1,inactive
4,C[C@H]1CN([C@@H](C)CO)C(=O)c2ccccc2-c2ccccc2CO[C@H]1CN(C)C(=O)Nc1cccc(F)c1,inactive
5,COc1ccc(NC(=O)N(C)C[C@H]2OCCCC[C@H](C)Oc3ccc(NC(=O)C4CCCCC4)cc3C(=O)N([C@@H](C)CO)C[C@@H]2C)cc1,inactive
6,COc1ccc(C#Cc2cnc3c(c2)C(=O)N([C@H](C)CO)C[C@H](C)[C@H](CN(C)S(=O)(=O)c2ccc(C)cc2)O3)cc1OC,inactive
7,C[C@@H]1CN([C@H](C)CO)C(=O)c2cc(NC(=O)Nc3ccc(C(F)(F)F)cc3)ccc2O[C@@H]1CN(C)Cc1ccc(-c2ccccc2)cc1,active
8,O=C(C[C@H]1C[C@H]2c3cc(NS(=O)(=O)c4ccc(F)cc4)ccc3O[C@H]2[C@@H](CO)O1)NCCN1CCCCC1,inactive
9,COc1ccc(NC(=O)Nc2ccc3c(c2)C(=O)N([C@@H](C)CO)C[C@@H](C)[C@H](CN(C)C(=O)Nc2ccccc2)OCCCC[C@H](C)O3)cc1,inactive
10,C[C@@H]1CN([C@@H](C)CO)C(=O)Cc2cc(NC(=O)Nc3ccc(C(F)(F)F)cc3)ccc2O[C@H]1CN(C)S(=O)(=O)c1ccc(Cl)cc1,inactive
11,Cc1nc(-c2ccc(OCC(C)C)c(C#N)c2)sc1C(=O)O,active
12,Cc1ccc(S(=O)(=O)Nc2ccc3c(c2)CC(=O)N([C@H](C)CO)C[C@@H](C)[C@H](CN(C)S(=O)(=O)c2cn(C)cn2)O3)cc1,inactive
13,C[C@@H]1CN([C@H](C)CO)C(=O)c2cccc(NC(=O)Nc3ccc(C(F)(F)F)cc3)c2O[C@H]1CN(C)C(=O)NC1CCCCC1,active
14,C[C@H]1CCCCO[C@H](CN(C)C(=O)NC2CCCCC2)[C@@H](C)CN([C@@H](C)CO)C(=O)c2cc(NC(=O)CCC(F)(F)F)ccc2O1,inactive
15,COc1ccc(S(=O)(=O)N(C)C[C@@H]2OCCCC[C@@H](C)Oc3ccc(NC(=O)CCCCCC(=O)Nc4ccccc4N)cc3C(=O)N([C@H](C)CO)C[C@@H]2C)cc1,inactive
16,C[C@@H]1CCCCO[C@@H](CN(C)C(=O)Nc2ccc(C(F)(F)F)cc2)[C@H](C)CN([C@H](C)CO)C(=O)c2cc(NS(=O)(=O)c3ccc(F)cc3)ccc2O1,inactive
17,COc1ccc(-c2coc3c(O)c(O)c(OC)cc3c2=O)cc1,active
18,O=C(Cc1ccccc1)NCCN1CCOCC1,inactive
19,CNCCC(Oc1cccc2ccccc12)c1cccs1.Cl (centres undefined),active
20,CC1(C)[C@@H](O[C@H]2O[C@H](C(=O)O)[C@@H](O)[C@H](O)[C@H]2O[C@@H]2O[C@H](C(=O)O)[C@@H](O)[C@H](O)[C@H]2O)CC[C@]2(C)[C@H]3C(=O)C=C4[C@@H]5C[C@@](C)(C(=O)O)CC[C@]5(C)CC[C@@]4(C)[C@]3(C)CC[C@@H]12,inactive
21,CNC[C@@H]1Oc2cc(C#CCN(C)C)ccc2S(=O)(=O)N([C@H](C)CO)C[C@@H]1C,inactive
22,C[C@H](CO)N1C[C@H](C)[C@H](CN(C)Cc2ccc(Oc3ccccc3)cc2)Oc2ccc(NC(=O)Nc3ccc(F)cc3)cc2C1=O,active
23,O=C(/C=C/c1ccc(O)c(O)c1)O[C@@H]1C[C@](O)(C(=O)O)C[C@@H](OC(=O)/C=C/c2ccc(O)c(O)c2)[C@H]1O,inactive
